# RORg inh: ROR gamma (mouse) transcription inhibition; Drosophila S2 Gal4-RORgamma UAS-luciferase reporter, 20 h; Potency, µM (doses to about 53.6 µM), without a hit: at the top dose activity change, negative = inhibition, actives largely listed as inhibitors; 5.4% of 310,000 active; further: potency means the concentration at half of the fitted maximal effect; on the % scale 0 is the no-effect control and ±100 the full control effect; nearly all actives have a fitted effect of over 60% in size
# Target sequence (P51450 whole entry, looked up, the tested form may be a part): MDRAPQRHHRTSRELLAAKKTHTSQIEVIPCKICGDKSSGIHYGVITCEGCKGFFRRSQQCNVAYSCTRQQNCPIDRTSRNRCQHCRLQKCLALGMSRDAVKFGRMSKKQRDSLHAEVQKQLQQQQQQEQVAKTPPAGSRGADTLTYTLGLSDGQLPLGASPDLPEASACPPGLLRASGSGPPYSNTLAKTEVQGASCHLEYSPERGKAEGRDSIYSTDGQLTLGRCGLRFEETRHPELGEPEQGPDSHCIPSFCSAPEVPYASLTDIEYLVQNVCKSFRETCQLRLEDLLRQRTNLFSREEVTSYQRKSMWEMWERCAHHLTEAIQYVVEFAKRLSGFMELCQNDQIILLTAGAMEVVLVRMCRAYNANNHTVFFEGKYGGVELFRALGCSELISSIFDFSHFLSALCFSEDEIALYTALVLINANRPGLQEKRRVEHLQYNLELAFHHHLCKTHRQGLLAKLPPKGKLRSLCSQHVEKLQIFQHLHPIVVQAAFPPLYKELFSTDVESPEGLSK
#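 Luminescence from a UAS-regulated Photinus luciferase reporter in stably transfected Drosophila Schneider cells is measured; decreased signal marks ROR gamma inhibition. Fusion expression is induced by 700 uM copper sulfate for 20 hr.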
# IL1B secr inh: inhibitors of inflammasome signaling (IL-1 beta secretion); THP-1 LPS/ATP IL-1B secretion, AlphaLISA, 16 h; active compounds read low; activity change, % at 57.5 µM; 4.7% of 360,000 active; in the data active means activity change below about -50%; inconclusive means mostly about -30% to -49%; further: on the % scale 0 is the no-effect control and ±100 the full control effect
#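 THP-1 cells pretreated 1 hr with compounds (up to 57.5 uM final), then stimulated with LPS (250 ng/mL final) plus ATP (1.25 mM final); secreted IL-1B measured by AlphaLISA after 16 hr, decreased signal indicating inhibition.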
# VP16 counter: inhibits Gal4-VP16 luciferase reporter, ROR gamma counter-screen | Drosophila S2 Gal4-VP16 UAS-luciferase, luminescence, 20 h | Potency, µM (series often up to 53.6 µM), without a hit: at the highest dose activity, negative = inhibition, actives largely listed as inhibitors | 3.5% of 310,000 active | AID 2546;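 further: Gal4-VP16 expression switched on by copper sulfate through the metallothionein promoter; potency means the concentration at half of the fitted maximal effect; on the % scale 0 is the no-effect control and ±100 the full control effect; nearly all actives have a fitted effect of over 50% in size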
# MCF10A rerep: DNA re-replication induction in MCF 10a cells; 2.9% of 350,000 active; Potency, µM (titrated, usually from 46.1 µM), for inactives: top-dose activity, positive = re-replication, hits mostly activators; MCF 10A DNA re-replication, Hoechst nuclear intensity, 48 h; AID 624296; further: potency means the concentration at half of the fitted maximal effect; % of control where 0% means no effect; nearly all actives have a fitted effect of over 50% in size
# SW480 rereplic: induces DNA re-replication in SW480 colon adenocarcinoma cells; SW480 DNA re-replication, Hoechst DNA content imaging, 48 h; Potency, µM (top dose mostly 46.1 µM), without a hit: at the top dose re-replication activation, most hits filed as activators; 1.8% of 340,000 active; AID 624297; further: potency means the concentration at half of the fitted maximal effect; % of control where 0% means no effect; nearly all actives have a fitted effect of over 55% in size
#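 Per well, 250 cells were exposed to pinned compound for 48 hr. Nuclear DNA was visualised with Hoechst (40 min, 37 C) and total object intensity recorded by fluorescence scanning.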
# Active calls of the source: *; ? = inconclusive; . = no result shown; [ ] = remark or other dose. This is a sample that favours compounds with a hit; in the whole collection about 11% have one here. Unless noted, the call rests on the fitted dose curve; in most records, active means well fitted curve in the direction sought with a large enough effect; inconclusive means small, poorly fitted or top-dose-only effect, or another doubt; inactive means no such curve, though single readings can be large; an effect the other way counts as inactive or inconclusive.
SMILES,RORg inh,IL1B secr inh,VP16 counter,MCF10A rerep,SW480 rereplic
CCNC(=O)C1(C)CCCN1C(=O)c1ccc(-c2ccccc2)cc1 (configuration not stated),.,43,.,.,.
CC[C@@]1(C(=O)OC)N[C@H](CN(C)C(=O)Nc2ccccc2)[C@@H]2C(=O)N(Cc3ccccc3)C(=O)[C@@H]21,.,-2,.,32%,4%
N#CCSc1nc2c(c(=O)n1Cc1ccco1)C1(CCCC1)Cc1ccccc1-2,-21%,0,-7%,13µM*,18%
O=C(NCC1CCCCN1)c1cc(OCC(F)(F)F)ccc1OCC(F)(F)F (configuration not stated),2%,-73*,2%,?,-4%
N=c1c(C(=O)NCc2ccco2)cc2c(=O)n3ccccc3nc2n1C1CCCC1,0%,17,0%,21µM*,21µM*
COC(=O)C1=NN(C(=O)c2ccc(Br)cc2)C(O)(C(C)(C)C)C1 (configuration not stated),?,4,?,8%,7%
Cc1cccc(C(=O)O/N=C(\N)Cc2cccc3ccccc23)c1,?,18,11µM*,17%,-4%
Cc1ccc(OCCNC(=O)CNC(=O)c2ccc(Cl)c([N+](=O)[O-])c2)cc1,.,20,.,1%,-3%
O=C(NC(=S)Nc1ccccc1O)c1ccccc1Cl,7.1µM*,-11,?,?,-2%
Cc1cccc(N2CCN(S(=O)(=O)c3c(C)[nH]c(C)c3C(=O)N3CCCCC3)CC2)c1C,24%,-51*,3%,18%,?
CC(=O)OCCCN(C)CC/C=C1/c2ccccc2CSc2ccccc21,.,-70*,.,6%,-5%[9.22 µM]
COc1ccccc1-n1cc(-c2ccc(Cl)cc2)[nH]c1=O,-10%,0,8%,0%,8%
CCCCC[C@@H](C)N1C[C@H](COCc2ccccc2)Oc2cc(N3CCC[C@H]3CO)ccc2S1(=O)=O,.,22,.,.,.
COc1ccc(NC(=O)N2CCCC3(CCN(C(=O)c4cc(C(F)(F)F)cc(C(F)(F)F)c4)CC3)C2)cc1,-4%,.,3%,.,.
O=C(NCc1ccc(Cl)cc1)C1CCN(c2cnccn2)CC1,16%,36,-9%,?,-52%
CSc1ccccc1NC(=S)Nc1cc(C)cc(C)c1,6.3µM*,4,14µM*,0%,-4%
COc1cccc(N2CN(CCc3ccccc3)CNC2=S)c1,14µM*,.,?,?,-6%
Cc1ccc2[nH]c(CN3CCC(CO)(CC4CCCCO4)CC3)c(C)c2c1 (configuration not stated),0%,-113*,-11%,3%,2%
Cc1ccc2c(c1)C1CC(C)(O2)N(c2cccc(C(=O)NC3CCN(Cc4ccccc4)CC3)c2)C(=O)N1 (configuration not stated),-16%,-53*,0%,6%,8%
COc1ccc(C(=O)CC(=O)C(=O)Nc2cccc(C(C)=O)c2)cc1,-22%,26,5%,6%,2%
CC(=O)OCC(=O)[C@@]1(O)CCC2C3CC(C)C4=CC(=O)C=CC4(C)C3C(O)CC21C (some centres not stated),-20%,.,6%,.,.
O=C(c1cccc(Br)c1)N1CCCc2ccccc21,?,37,-1%,0%,-2%
Cc1sc2nc(CSC(C)C(=O)Nc3cc(S(C)(=O)=O)ccc3Cl)[nH]c(=O)c2c1C (configuration not stated),.,10,.,?,1%
CC(C)(C)Nc1nc(Cl)nc(N(C#N)CN2C(=O)c3ccccc3S2(=O)=O)n1,10%,-101*,6%,?,?
CC(C)(C)C(=O)N1CCC[C@H]1C(O)(c1ccccc1)c1ccccc1,?,0,22µM*,18%,?
SMILES,RORg inh,IL1B secr inh,VP16 counter,MCF10A rerep,SW480 rereplic
CC1CCN(C(=S)c2cn(Cc3cccc(F)c3)c3ccccc23)CC1,10µM*,-6,?,3%,?
COc1ccc(-c2cn3c(C)c(C(=O)Nc4cccc(C)n4)sc3n2)cc1,7.1µM*,34,11µM*,?,2%
CCOc1ccc(CCNC(=O)C2CC(=O)N(C3CCCC3)C2)cc1OCC (configuration not stated),4%,42,-1%,-2%,-8%
O=C(O)CCC(=O)N1CCN(c2nc(-c3ccccc3)c3cc(Br)ccc3n2)CC1,?,21,-4%,23µM*,?
Cc1cc(NC(=O)CSc2ccnc(=O)[nH]2)no1,.,15,.,6%,-3%
CCN1C(=O)/C(=C\C=C\c2ccccc2[N+](=O)[O-])SC1=S,42%,-21,17%,4.1µM*,?
CC(=O)N1CCC(N(CCN2CCOCC2)C(=S)Nc2ccc(C)cc2)CC1,-1%,28,7%,5%,?
O=C(c1cccc(Cl)c1)N1CCCc2ccccc21,1%[1.91 µM],0,0%,4%,-1%
COc1ccc2[nH]cc(CCNc3ncncc3-c3c(C)noc3C)c2c1,41%,.,7%,.,.
COc1ccc(S(=O)(=O)N(C)C[C@H]2OCCCC[C@@H](C)Oc3ccc(N(C)C)cc3C(=O)N([C@H](C)CO)C[C@@H]2C)cc1,.,-24,.,.,.
Cc1nnc(NC(=O)CCN2C(=O)C3CC=CCC3C2=O)s1 (configuration not stated),.,8,.,.,.
Clc1ccc(OCCNCCc2ccccc2)cc1,-29%[1.91 µM],-53*,13%,18%,1%
CC(C)C(=O)N(c1cc2sc(=O)oc2c2ccccc12)S(=O)(=O)c1cccs1,22µM*,-18,?,?,21%
CCOC(=O)[C@]12CCC=C1N(Cc1cccc3ccccc13)C(=O)[C@H](CC(=O)NCc1cccs1)C2,.,-69*,.,.,.
COc1ccc(CN(C)CC(=O)Nc2ccccc2-c2ccccc2)c(OC)c1,5%,-51*,-2%,?,?
C[C@@H]1CN([C@H](C)CO)C(=O)CCCn2cc(nn2)CO[C@H]1CN(C)C(=O)Cc1ccccc1,.,-13,.,.,.
CC(Sc1cccc[n+]1[O-])C(=O)NC1CCCCC1C (configuration not stated),.,22,.,20%,-29%
O=C(Cc1ccccc1)NC(=S)Nc1cccc(C(F)(F)F)c1,7.1µM*,49,13µM*,?,-4%
CC(C)(C)CNc1nc(C#N)nc(Nc2ccccc2)n1,.,.,-6%,.,.
CC(=O)C1=C(O)C(=O)N(c2ccccn2)C1c1ccccc1[N+](=O)[O-] (configuration not stated),-36%,43,-11%,?,21µM*
Nc1nc2c([nH]c(=O)n2C2OC(CO)C(O)C2O)c(=O)[nH]1 (configuration not stated),5%,.,-12%,.,.
CCCNC(=O)C1(C)CCCN(Cc2c(F)cccc2F)C1 (configuration not stated),.,0,.,.,.
Cc1ccc(S(=O)(=O)N2CCCCC2CCNC(=O)C(=O)NCCc2ccco2)cc1 (configuration not stated),.,7,.,3.7µM*,6.5µM*
O=NN(Cc1cccnc1)C(=O)NC1CCCCC1,.,-8,.,.,.

# Screening results from PubChem.
